The source of these data is PubChem BioAssay (NCATS).

Structures are written as SMILES. Records with an inconclusive call do not appear. A call without a number means that no potency is given here. Calls of active or inactive are those of the source. Calls follow the shape of the full dose curve.

Sequence of Estrogen receptor (Homo sapiens) (P03372 whole entry, looked up): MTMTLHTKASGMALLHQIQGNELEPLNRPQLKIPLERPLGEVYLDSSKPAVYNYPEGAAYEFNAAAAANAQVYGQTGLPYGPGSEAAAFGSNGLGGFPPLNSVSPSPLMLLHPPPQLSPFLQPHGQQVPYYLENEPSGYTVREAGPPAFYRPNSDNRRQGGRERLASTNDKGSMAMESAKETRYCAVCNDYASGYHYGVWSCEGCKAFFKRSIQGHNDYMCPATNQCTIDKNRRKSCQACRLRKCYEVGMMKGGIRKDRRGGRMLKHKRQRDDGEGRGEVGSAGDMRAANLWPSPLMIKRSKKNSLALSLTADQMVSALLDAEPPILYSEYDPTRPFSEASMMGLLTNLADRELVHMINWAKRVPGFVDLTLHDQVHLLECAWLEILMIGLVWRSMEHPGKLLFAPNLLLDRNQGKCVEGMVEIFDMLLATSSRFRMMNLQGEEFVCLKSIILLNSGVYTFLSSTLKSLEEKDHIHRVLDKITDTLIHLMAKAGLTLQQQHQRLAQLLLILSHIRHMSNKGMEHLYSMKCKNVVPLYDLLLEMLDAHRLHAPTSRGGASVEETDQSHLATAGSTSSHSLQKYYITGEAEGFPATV

For the test, the target named is Estrogen receptor (Homo sapiens) (UniProt P03372). Description: qHTS assay for small molecule agonists of estrogen receptor alpha signaling (AID 588514). Also: nearly all actives have a fitted effect of over 70% in size. The following applies: ER-alpha-UAS-bla HEK293, beta-lactamase ratio, 18 h; series mostly up to 76.8 µM. The text has this:
NIH Chemical Genomics Center [NCGC]
U.S. Environmental Protection Agency [EPA]
National Institutes of Environmental Health Sciences [NIEHS]
National Toxicology Program [NTP]
Estrogen receptor alpha (ER-alpha) is an important member of nuclear hormone receptors. ER-alpha plays important role in breast cancer as well as in other women's health issues. The majority of breast cancers is estrogen receptor (ER) positive and depends on estrogen for growth. There is also growing concern for some of environmental chemicals which may contribute the increasing the incidence of breast cancer. Therefore, it is important to understand the effect of environmental chemicals in ER-alpha signaling pathway.
NCGC Assay Protocol Summary
Using a beta-lactamase reporter-gene under control of the ER response element, a cell-based assay [ER-alpha-UAS-bla GripTiteTM cell-Based Assay from Invitrogen] was used to measure ER-alpha signaling pathway in agonist mode. ER-alpha-UAS-bla-GripTite HEK 293 cells were used with assay medium containing 2% charcoal/dextran treated FBS, 0.1 mM NEAA and 1 mM sodium pyruvate. Cells were cultured in this assay medium overnight in the flasks before the assay. The assay was performed in clear bottom black Greiner 1536-well plates. 17-beta-estradiol was used as a positive control in the screen. Library compounds were measured for their ability to either stimulate the reporter gene activity. Compounds were screened in a titration series in 1536-well format. […] Data was normalized relative to 17-beta-estradiol control (20 nM, 100%), and DMSO only wells (basal, 0%). Concentration-response titration points for each compound were fitted to the Hill equation yielding concentrations of half-maximal stimulation (EC50) and maximal response (efficacy) values.
qHTS protocol for ER-alpha beta-lactamase assay in agonist mode
[Step] [Parameter] [Value] [Description]
1. Reagent; 6 uL; 5000 cells/well
2. Incubation; 37 C for 4 hrs
4. Controls (17-beta-estradiol); 23 nL
- Dose response, start 1uM, 1:3 dilutions with duplicates
- Two columns with 20 and 0.5 nM (final) concentration.
5. Incubation; 37 C for 18 hrs
6. Detection reagent; 1 uL of CCF4-dye
7. Incubation; RT for 2 hrs
8. Detection; Fluorescence; Envision plate reader or Acumen plate reader
For orientation: qHTS replaces the single test concentration by a dilution series.
For `CO[C@@H]1[C@H](OC(=O)/C=C/C=C/C=C/C=C/C(=O)O)CC[C@]2(CO2)[C@H]1[C@@]1(C)O[C@@H]1CC=C(C)C`, the Potency result was “inactive”.

Turning to `Cc1ccc(S(=O)(=O)NCl)cc1`, the Potency result is “inactive”.

Take `OC[C@H]1O[C@@](CO)(O[C@H]2O[C@H](CO)[C@@H](O)[C@H](O)[C@H]2O)[C@@H](O)[C@@H]1O`: the Potency entry was “inactive”.

For the molecule `OCC(O)CO`, the Potency result is “inactive”.

As to `CC(C)(C)CC(C)(C)c1ccc(OCCO)cc1`, the Potency result was “inactive”.

For the molecule `Nc1ncnc2c1ncn2[C@H]1CC[C@@H](CO)O1`, the Potency entry was “inactive”.

In the case of `C=C(C)C1CC=C(C)CC1` (configuration not stated), the Potency entry is “inactive”.

Consider `C[C@H](CCC(=O)O)[C@H]1CC[C@H]2[C@@H]3[C@H](O)C[C@@H]4C[C@H](O)CC[C@]4(C)[C@H]3C[C@H](O)[C@]12C`, for which the Potency entry was “inactive”.

As for `NC(N)=O`, the Potency entry is “inactive”.

Turning to `Cc1ccc(S(=O)(=O)O)cc1C`, the Potency result was “inactive”.

Take `CC1=CCC2CC1C2(C)C` (configuration not stated): the Potency result is “inactive”.

In the case of `OC[C@H]1O[C@@H]2O[C@H]3[C@H](O)[C@@H](O)[C@@H](O[C@H]4[C@H](O)[C@@H](O)[C@@H](O[C@H]5[C@H](O)[C@@H](O)[C@@H](O[C@H]6[C@H](O)[C@@H](O)[C@@H](O[C@H]7[C@H](O)[C@@H](O)[C@@H](O[C@H]1[C@H](O)[C@H]2O)O[C@@H]7CO)O[C@@H]6CO)O[C@@H]5CO)O[C@@H]4CO)O[C@@H]3CO`, the Potency was 11.2 µM (active).

As for `CC(C)O`, the Potency result is “inactive”.

On to `C[C@H](CCC(=O)O)[C@H]1CC[C@H]2[C@@H]3CC[C@@H]4C[C@H](O)CC[C@]4(C)[C@H]3C[C@H](O)[C@]12C`, for which the Potency entry was “inactive”.

In the case of `c1ccc2ccccc2c1`, the Potency entry is “inactive”.

Take `NCCN`: the Potency was 0.199 µM (active).

As to `OCCOCCOCCO`, the Potency result was “inactive”.

For the molecule `OCl`, the Potency entry is “inactive”.

As for `[O-][N+](=Nc1ccccc1)c1ccccc1`, the Potency result is “inactive”.

Consider `NCCO/C=C/[C@H](N)C(=O)O`, for which the Potency entry was “inactive”.

As to `CCCCC(CC)COS(=O)(=O)O` (configuration not stated), the Potency result is “inactive”.

On to `CC(C)CCCCCCc1ccc(O)cc1`, for which the Potency is 2.51 µM (active).

Regarding `COC(=O)c1ccccc1O`, the Potency entry is “inactive”.

For the molecule `CC/C=C\C/C=C\C/C=C\CCCCCCCC(=O)O`, the Potency result was “inactive”.

As to `CC[C@H]1OC(=O)[C@H](C)[C@@H](O[C@H]2C[C@@](C)(OC)[C@@H](O)[C@H](C)O2)[C@H](C)[C@@H](O[C@@H]2O[C@H](C)C[C@H](N(C)C)[C@H]2O)[C@](C)(O)C[C@@H](C)CN(C)[C@H](C)[C@@H](O)[C@]1(C)O`, the Potency entry was “inactive”.

For `Oc1cccc(O)c1O`, the Potency is 8.91 µM (active).

Take `OCc1ccccc1`: the Potency result is “inactive”.
